The results in this text go back to PubChem BioAssay (NCATS).

Results filed as inconclusive are left out. A number with no mark means an inactive call. The source made the active and inactive calls.

In the first assay the target is Peroxisome proliferator-activated receptor delta (Homo sapiens) (UniProt Q03181). In words: qHTS assay for small molecule antagonists of peroxisome proliferator-activated receptor delta signaling (AID 588535; active = well fitted inhibition curve with a large enough effect in the signal ratio, with a control signal flat, not every such curve was filed as active; the % refers to the signal ratio). The settings on record: HEK293T PPARd-UAS-bla, beta-lactamase FRET ratio, 18 h; series mostly up to 76.7 µM; activity change, negative = inhibition: at the top concentration. A digest of the protocol: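 Cells were seeded at 4000 per well in assay medium containing 2% charcoal/dextran FBS and held 5 hrs at 37 C. Compounds were then added for 18 hrs. CCF4 substrate was applied for 2 hrs at room temperature before fluorescence reading.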
Chain of Peroxisome proliferator-activated receptor delta (Homo sapiens) (Q03181 whole entry, looked up): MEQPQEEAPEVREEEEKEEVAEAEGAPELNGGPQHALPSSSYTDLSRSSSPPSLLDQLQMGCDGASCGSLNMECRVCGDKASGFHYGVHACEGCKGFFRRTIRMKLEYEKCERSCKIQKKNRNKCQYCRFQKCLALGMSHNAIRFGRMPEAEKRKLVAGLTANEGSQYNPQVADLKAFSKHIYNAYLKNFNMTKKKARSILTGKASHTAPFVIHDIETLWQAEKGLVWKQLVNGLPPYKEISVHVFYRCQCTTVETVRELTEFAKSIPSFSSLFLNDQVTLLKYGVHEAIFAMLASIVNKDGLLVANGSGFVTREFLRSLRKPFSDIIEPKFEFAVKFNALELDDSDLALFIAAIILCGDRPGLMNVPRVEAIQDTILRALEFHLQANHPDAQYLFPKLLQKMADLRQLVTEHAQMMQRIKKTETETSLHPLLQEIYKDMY
For orientation: qHTS replaces the single test concentration by a dilution series.
On to `CCCCOC(=O)c1ccc(O)cc1`, for which the “activity change, negative = inhibition” value was 8.29%.

Consider `CC1(C)[C@@H]2CC[C@@]1(C)C(=O)C2`, for which the “activity change, negative = inhibition” value was 0.371%.

Consider `O=C1c2c(O)cccc2Cc2cccc(O)c21`, for which the “activity change, negative = inhibition” value is -24.4%.

In the case of `CC(O)CN(CCN(CC(C)O)CC(C)O)CC(C)O` (stereo not drawn), the “activity change, negative = inhibition” value was 15.1%.

Turning to `CC12CCC(CC1)C(C)(C)O2`, the “activity change, negative = inhibition” value is -8.53%.

On to `[Cl][In]([Cl])[Cl]`, for which the “activity change, negative = inhibition” value is -14.5%.

Turning to `O=C1O[C@H]([C@@H](O)CO)C(O)=C1O`, the “activity change, negative = inhibition” value was -11.8%.

As to `COc1ccccc1O`, the result was inactive.

As to `O=C1NS(=O)(=O)c2ccccc21`, the “activity change, negative = inhibition” value is 8.22%.

`CC(O)COc1ccccc1` (stereo not drawn): the “activity change, negative = inhibition” value is 15.6%.

In the case of `CCOC(=O)c1ccc(O)cc1`, the “activity change, negative = inhibition” value was -8.03%.

Consider `NC(=O)N/N=C/c1ccc([N+](=O)[O-])o1`, for which the “activity change, negative = inhibition” value was 17%.

For `NCCNCCNCCN`, the “activity change, negative = inhibition” value was -3.03%.

Turning to `Oc1cccc(O)c1`, the “activity change, negative = inhibition” value is 18.5%.

For the compound `CCCCC(CC)COC(=O)c1ccccc1O` (stereo not drawn), the “activity change, negative = inhibition” value was 7.9%.

The target in the next assay is Peroxisome proliferator-activated receptor gamma (Homo sapiens) (UniProt P37231). In words: qHTS assay for small molecule agonists of peroxisome proliferator-activated receptor gamma signaling (AID 588536; active = well fitted curve in the direction sought with a large enough effect in the signal ratio, with a control signal flat, not every such curve was filed as active; the % refers to the signal ratio;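 also: 0% = DMSO basal wells and 100% = rosiglitazone at 2 µM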). The settings on record: HEK293 PPARg-UAS-bla, beta-lactamase ratio, 16 h, percent of rosiglitazone response, DMSO as zero; series mostly up to 76.7 µM; activation: at the top concentration. A digest of the protocol: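 GeneBLAzer PPAR-gamma-UAS-bla HEK293 cells in 1% charcoal/dextran-treated FBS medium were treated 16 h at 37 C with compounds. Beta-lactamase activity was read by CCF4 ratio (460/530 nm). Response was normalized to 2 uM rosiglitazone (100%) and DMSO, then Hill-fitted for EC50 and efficacy.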
Chain of Peroxisome proliferator-activated receptor gamma (Homo sapiens) (P37231 whole entry, looked up): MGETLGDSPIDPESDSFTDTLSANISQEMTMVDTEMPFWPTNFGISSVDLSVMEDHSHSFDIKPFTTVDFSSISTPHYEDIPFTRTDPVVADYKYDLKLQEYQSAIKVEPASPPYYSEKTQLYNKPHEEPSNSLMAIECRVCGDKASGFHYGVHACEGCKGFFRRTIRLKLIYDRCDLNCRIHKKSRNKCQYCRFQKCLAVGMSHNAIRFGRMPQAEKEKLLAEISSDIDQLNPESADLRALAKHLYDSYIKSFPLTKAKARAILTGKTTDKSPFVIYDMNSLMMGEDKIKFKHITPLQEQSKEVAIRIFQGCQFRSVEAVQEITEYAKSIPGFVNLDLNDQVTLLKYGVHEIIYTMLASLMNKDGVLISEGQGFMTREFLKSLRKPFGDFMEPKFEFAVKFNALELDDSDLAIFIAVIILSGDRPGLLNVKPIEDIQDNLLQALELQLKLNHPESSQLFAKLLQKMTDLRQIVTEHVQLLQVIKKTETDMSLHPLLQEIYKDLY
Take `O=C1c2c(O)cccc2Cc2cccc(O)c21`: the “activation” value is 4.61%.

With `CC(O)CN(CCN(CC(C)O)CC(C)O)CC(C)O` (stereo not drawn), the “activation” value was -4.48%.

In the case of `CC12CCC(CC1)C(C)(C)O2`, the “activation” value is 3.14%.

For `Cc1cccc(Nc2cc(Cl)nc(SCC(=O)O)n2)c1C`, the “activation” value is 2.73%.

On to `O=C1O[C@H]([C@@H](O)CO)C(O)=C1O`, for which the result was inactive.

`COc1ccccc1O`: the outcome was inactive.

With `CCCCCCCCCCCCOS(=O)(=O)O`, the outcome was inactive.

With `O=C1NS(=O)(=O)c2ccccc21`, the “activation” value is -6.17%.

In the case of `Nc1ccc(S(=O)(=O)Nc2nccs2)cc1`, the “activation” value was -2.59%.

For `CC(O)COc1ccccc1` (stereo not drawn), the “activation” value was -1.13%.

Take `NC(=O)N/N=C/c1ccc([N+](=O)[O-])o1`: the result was inactive.

Regarding `Oc1cccc(O)c1`, the “activation” value was 4.08%.

Consider `CCCCC(CC)COC(=O)c1ccccc1O` (stereo not drawn), for which the “activation” value is 6.41%.
